Inconclusive results are not listed. The source made the active and inactive calls. How the source made its calls, unless noted: active means hit-call score of the fitted dose curve at least 0.9, where 1 is the maximum; inactive means score below 0.9.
Columns and labels:
[1] = ATG_TCF_b_cat_CIS: Attagene CIS-FACTORIAL HepG2 Assay for human T-Cell-Factor with beta-catenin (TCF/b-cat) (AID 2282965); conditions: HepG2 TCF/beta-catenin cis-reporter transcription, actives raise or lower the signal
How it was run: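 HepG2 cells transiently transfected with multiple cis-promoter-regulated reporter transcription units, so endogenous transcription factor activity is measured. Reporter mRNA read 24 hours after dosing by RT-PCR, fluorescent labelling and capillary electrophoresis; bidirectional fitting against DMSO.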

[2] = ATG_TAL_CIS: Attagene CIS-FACTORIAL HepG2 Assay for human TAL Basal Promoter (AID 2282966); conditions: HepG2 Attagene cis-factorial TAL promoter reporter; actives raise or lower the signal;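 further: background control endpoint measuring basal TAL promoter reporter mRNA not a specific factor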
How it was run: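 HepG2, transient MRTU transfection, 24 h compound exposure; RNA → oligo(dT) RT → PCR → 6-FAM primer extension → HpaI digest → CE fluorescence. Bidirectional curve fit vs DMSO. Background-control readout.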

[3] = ATG_TGFb_CIS: Attagene CIS-FACTORIAL HepG2 Assay for human Transforming Growth Factor (TGF) (AID 2282967); conditions: HepG2 Attagene CIS TGFb reporter, mRNA transcription; actives raise or lower the signal
How it was run: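 Readout: fluorescently labeled reporter cDNA fragments resolved by capillary electrophoresis after RT-PCR. Transfected HepG2 cells dosed for 24 h; endogenous TF activity at TGFB1-linked cis element; gain or loss fitted relative to DMSO.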

[4] = ATG_VDRE_CIS: Attagene CIS-FACTORIAL HepG2 Assay for human Vitamin D Receptor Element (VDRE) (AID 2282968); conditions: HepG2 VDRE cis-reporter transcription, actives raise or lower the signal
How it was run: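 Steps: transfect HepG2 with multiple reporter transcription units; dose chemicals 24 h; isolate RNA; RT-PCR; label with 6-FAM primer extension; HpaI digest; capillary electrophoresis. Curves fitted both directions against DMSO.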

[5] = molecular target: Nuclear receptor subfamily 1 group I member 3 (Homo sapiens) (UniProt Q14994); test: ATG_CAR_TRANS: Attagene TRANS-FACTORIAL HepG2 Assay for human Constitutive Androstane Receptor (CAR) (AID 2282969; active means hit-call score of the fitted dose curve at least 0.9, where 1 is the maximum;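 further: activators raise reporter mRNA above DMSO so AC50 marks induction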); conditions: HepG2 Attagene TRANS-FACTORIAL CAR reporter
Sequence of Nuclear receptor subfamily 1 group I member 3 (Homo sapiens) (Q14994 whole entry, looked up, the tested form may be a part): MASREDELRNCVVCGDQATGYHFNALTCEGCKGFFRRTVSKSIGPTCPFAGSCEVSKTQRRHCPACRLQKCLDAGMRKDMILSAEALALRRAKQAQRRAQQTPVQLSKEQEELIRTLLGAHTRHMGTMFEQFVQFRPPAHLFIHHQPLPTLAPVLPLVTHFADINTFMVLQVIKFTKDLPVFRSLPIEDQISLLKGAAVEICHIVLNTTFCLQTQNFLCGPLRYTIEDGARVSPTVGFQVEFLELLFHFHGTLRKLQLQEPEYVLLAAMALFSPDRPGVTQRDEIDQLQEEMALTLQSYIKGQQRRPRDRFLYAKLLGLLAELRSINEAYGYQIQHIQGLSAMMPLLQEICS
How it was run: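 Steps: transient transfection of HepG2 with multiple GAL4-UAS reporter units; 24 h compound incubation; RNA isolation, RT-PCR, 6-FAM primer extension, HpaI digest; capillary electrophoresis. Gain-of-signal relative to DMSO negative control.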

[6] = molecular target: Estrogen receptor (Homo sapiens) (UniProt P03372); test: ATG_ERa_TRANS: Attagene TRANS-FACTORIAL HepG2 Assay for human Estrogen Receptor alpha (ERa) (AID 2282970; active means hit-call score of the fitted dose curve at least 0.9, where 1 is the maximum); conditions: HepG2 Attagene TRANS ERa GAL4 reporter, mRNA
Sequence of Estrogen receptor (Homo sapiens) (P03372 whole entry, looked up, the tested form may be a part): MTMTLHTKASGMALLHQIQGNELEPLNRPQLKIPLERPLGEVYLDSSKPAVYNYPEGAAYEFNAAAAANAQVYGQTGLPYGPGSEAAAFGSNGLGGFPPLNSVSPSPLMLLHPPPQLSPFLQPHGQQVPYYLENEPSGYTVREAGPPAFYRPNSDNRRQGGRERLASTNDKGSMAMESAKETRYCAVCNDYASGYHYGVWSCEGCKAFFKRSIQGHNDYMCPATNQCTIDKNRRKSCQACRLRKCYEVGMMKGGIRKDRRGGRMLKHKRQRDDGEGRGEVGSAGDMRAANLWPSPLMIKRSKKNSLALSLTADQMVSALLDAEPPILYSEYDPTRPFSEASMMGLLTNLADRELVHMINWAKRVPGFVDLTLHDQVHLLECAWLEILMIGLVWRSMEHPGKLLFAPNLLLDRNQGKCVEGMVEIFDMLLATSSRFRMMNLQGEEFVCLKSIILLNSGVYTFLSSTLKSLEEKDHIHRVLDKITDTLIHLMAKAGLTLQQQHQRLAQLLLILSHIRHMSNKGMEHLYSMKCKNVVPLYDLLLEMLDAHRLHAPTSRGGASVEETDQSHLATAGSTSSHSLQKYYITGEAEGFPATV
How it was run: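 Reporter mRNA induction after 24 hours, detected by fluorescent RT-PCR and capillary electrophoresis, gives the read-out. Cells are HepG2 transiently transfected with GAL4-UAS reporter transcription units responding to chimeric NR-Gal4. Activity is taken as gain of signal over DMSO baseline.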

[7] = molecular target: Steroid hormone receptor ERR1 (Homo sapiens) (UniProt P11474); test: ATG_ERRa_TRANS: Attagene TRANS-FACTORIAL HepG2 Assay for human Estrogen-Related Receptor alpha (ERRa) (AID 2282971; active means hit-call score of the fitted dose curve at least 0.9, where 1 is the maximum); conditions: HepG2 Attagene TRANS reporter, ERRa transactivation
Sequence of Steroid hormone receptor ERR1 (Homo sapiens) (P11474 whole entry, looked up, the tested form may be a part): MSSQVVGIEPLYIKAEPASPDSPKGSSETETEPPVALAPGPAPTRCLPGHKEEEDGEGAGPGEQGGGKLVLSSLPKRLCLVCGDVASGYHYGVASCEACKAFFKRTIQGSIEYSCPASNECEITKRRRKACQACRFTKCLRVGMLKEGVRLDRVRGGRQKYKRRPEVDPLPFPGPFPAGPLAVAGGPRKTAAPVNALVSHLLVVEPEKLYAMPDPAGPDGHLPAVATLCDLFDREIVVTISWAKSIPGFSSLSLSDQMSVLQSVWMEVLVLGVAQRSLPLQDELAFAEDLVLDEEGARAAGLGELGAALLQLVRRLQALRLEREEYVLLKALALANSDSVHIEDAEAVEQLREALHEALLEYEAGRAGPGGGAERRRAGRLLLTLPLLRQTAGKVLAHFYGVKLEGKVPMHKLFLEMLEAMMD
How it was run: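 Transfected HepG2, 24 h dosing, ERRa-Gal4 chimera driving GAL4-UAS reporter. Readout: reporter mRNA via RT-PCR plus capillary electrophoresis (fluorescence). Positive direction vs DMSO control.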

[8] = molecular target: X-box-binding protein 1 (Homo sapiens) (UniProt P17861); test: ATG_Xbp1_CIS: Attagene CIS-FACTORIAL HepG2 Assay for human X-box Binding Protein 1 (XBP1) (AID 2282972); conditions: HepG2 XBP1 cis-element reporter, Attagene multiplex; actives raise or lower the signal
Sequence of X-box-binding protein 1 (Homo sapiens) (P17861 whole entry, looked up): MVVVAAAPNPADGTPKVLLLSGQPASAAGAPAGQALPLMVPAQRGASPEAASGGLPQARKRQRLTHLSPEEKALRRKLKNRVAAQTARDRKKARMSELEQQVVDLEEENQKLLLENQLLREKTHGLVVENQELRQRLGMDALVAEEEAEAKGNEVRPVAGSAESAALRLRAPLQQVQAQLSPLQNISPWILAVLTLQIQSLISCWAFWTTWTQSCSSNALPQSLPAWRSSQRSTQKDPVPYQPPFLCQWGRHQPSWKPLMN
How it was run: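 Changes in reporter transcript abundance, read by RT-PCR and capillary electrophoresis, reflect endogenous transcription factor activity. Transfected HepG2 cells received compound for 24 hours; DMSO defined baseline for bidirectional analysis.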

[9] = ATG_M_19_TRANS: Attagene TRANS-FACTORIAL HepG2 Assay for M19 Transcription Factor (Internal Marker) (AID 2282974; active means hit-call score of the fitted dose curve at least 0.9, where 1 is the maximum); conditions: HepG2 Attagene TRANS-FACTORIAL M19 internal marker reporter
How it was run: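 Measured here: internal-marker reporter transcript from HepG2 cells transfected with MRTUs, harvested at 24 h. cDNA PCR products were 6-FAM labelled by primer extension, cut with HpaI for 2 h at 37 C, and resolved by CE.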

[10] = ATG_GAL4_TRANS: Attagene TRANS-FACTORIAL HepG2 Assay for GAL4 (Internal Marker) (AID 2282976; active means hit-call score of the fitted dose curve at least 0.9, where 1 is the maximum); conditions: HepG2 Attagene TRANS GAL4 internal marker reporter
How it was run: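 RT-PCR/capillary electrophoresis readout of reporter mRNA. HepG2, transient MRTU transfection (GAL4-UAS reporters), 24 h compound exposure. Background-control endpoint, positive direction vs DMSO baseline.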

Measured: AC50

C=C(C)C(=O)OCCCCCCCCCCCC
active: [6] 56.7 µM
not listed: [9] | [10]
inactive: all other assays above

CC1(C)[C@@H]2CC[C@@]1(C)C(=O)C2
not listed: [10]
inactive: all other assays above

Clc1cc(Cl)c(Cl)c(Cl)c1Cl
active: [3] 100 µM | [4] 56.2 µM | [6] 27 µM
not listed: [7]
inactive: all other assays above

C=CC(=O)NC(C)(C)C
not listed: [7] | [9] | [10]
inactive: all other assays above

Fc1ccc(Br)cc1
active: [6] 79.7 µM
not listed: [10]
inactive: all other assays above

C=CC(=O)O[C@H]1C[C@@H]2CC[C@@]1(C)C2(C)C
inactive: [1] | [2] | [3] | [4] | [8]
active: [5] 162 µM | [6] 100 µM

C=Cc1ccc(OC(C)=O)cc1
active: [6] 31.6 µM | [8] 53.7 µM
not listed: [7] | [10]
inactive: all other assays above

CCCCCC1=CCCC1=O
not listed: [7] | [9] | [10]
inactive: all other assays above

C=CC(=O)OCCCCCCCCCC
not listed: [10]
inactive: all other assays above

CC(Cl)COP(=O)(OCC(C)Cl)OCC(C)Cl (stereo not drawn)
active: [4] 3.75 µM
inactive: all other assays above

CC1=NN(c2ccc(S(=O)(=O)O)cc2)C(=O)C1N=Nc1ccccc1 (stereo not drawn)
not listed: [7] | [9] | [10]
inactive: all other assays above

Cc1cccc(C(C)(C)C)c1O
active: [4] 19.9 µM
not listed: [7] | [9] | [10]
inactive: all other assays above

O=S(=O)(O)c1ccc(N=Nc2c(O)ccc3ccccc23)cc1
not listed: [7] | [10]
inactive: all other assays above

CC1=CC(C)C(C=O)CC1 (stereo not drawn)
not listed: [9] | [10]
inactive: all other assays above

From PubChem BioAssay (EPA / NIEHS)
